Seven compounds from PubChem BioAssay (EPA / NIEHS) can be followed below.

Calls of active or inactive are those of the source. Rule for the calls: active = hit-call score of the fitted dose curve at least 0.9, where 1 is the maximum; inactive = score below 0.9.

Assay [1] addresses Bile acid receptor (Homo sapiens) (UniProt Q96RI1). Kind of assay: ATG_IR1_CIS: Attagene CIS-FACTORIAL HepG2 Assay for human Nuclear Receptor Subfamily 1 Group H Member 4 (NR1H4), IR1 submotif (AID 2282946). As to conditions: IR1 reporter transcription, actives raise or lower the signal. In outline: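 Readout: reporter transcript levels by RT-PCR with fluorescent capillary electrophoresis, from HepG2 cells transiently transfected with multiplexed cis-regulated reporters and dosed 24 h. Gain- or loss-of-signal fitted versus DMSO negative control.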

Assay [2] is described as follows: ATG_GRE_CIS: Attagene CIS-FACTORIAL HepG2 Assay for human Glucocorticoid Response Elements (GRE) (AID 2282947). As to conditions: HepG2 GRE cis-reporter, Attagene multiplex mRNA; actives raise or lower the signal. In short, it runs like this: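 Cells (HepG2) bearing transfected cis-promoter reporter transcription units were treated with chemical for 24 hours. Reporter mRNA was measured via RT-PCR with capillary electrophoresis, and activity was fitted in both directions relative to DMSO.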

Assay [3] is described as follows: ATG_ISRE_CIS: Attagene CIS-FACTORIAL HepG2 Assay for human Interferon Regulatory Factor 1 (IRF1) binding to an Interferon-Stimulated Response Element (ISRE) (AID 2282948). As to conditions: HepG2 ISRE cis-reporter (Attagene), mRNA transcription readout; actives raise or lower the signal. In short, it runs like this: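 Multiplexed mRNA reporter readout in human liver HepG2 cells: cis-element-driven reporters transfected, compound added for 24 h, transcripts amplified, fluorescently labelled and sized by capillary electrophoresis; curve fitting bidirectional against DMSO.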

Assay [4] in a line: ATG_M_32_CIS: Attagene CIS-FACTORIAL HepG2 Assay for M32 Transcription Factor (Internal Marker) (AID 2282949).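 Note: background control marker of the multiplexed CIS panel rather than a real target.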 As to conditions: HepG2 Attagene cis-factorial M32 reporter, mRNA; actives raise or lower the signal. In outline:
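HepG2 transfectants (cis-regulated reporter transcription units) dosed 24 h. Reporter mRNA by RT-PCR plus CE, analysed as gain or loss relative to DMSO.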

Assay [5] is described as follows: ATG_M_06_CIS: Attagene CIS-FACTORIAL HepG2 Assay for M06 Transcription Factor (Internal Marker) (AID 2282950). As to conditions: HepG2 Attagene CIS-FACTORIAL M06 internal marker reporter; actives raise or lower the signal. In outline:
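Read-out is fluorescence of labelled reporter cDNA fragments resolved by capillary electrophoresis after RT-PCR. Cells: HepG2 carrying transfected cis-promoter reporter units, treated 24 h. Gain or loss of signal fitted relative to DMSO.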

The target of assay [6] is Hepatocyte nuclear factor 6 (Homo sapiens) (UniProt Q9UBC0). Kind of assay: ATG_HNF6_CIS: Attagene CIS-FACTORIAL HepG2 Assay for human Hepatocyte Nuclear Factor 6 (HNF6) (AID 2282952). As to conditions: HepG2 Attagene cis-factorial HNF6 reporter transcription; actives raise or lower the signal. In short, it runs like this:
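Using cis-element reporters in HepG2 liver cells, the assay tracks endogenous factor-driven transcription 24 h post-dosing. Signal comes from 6-FAM-labelled, HpaI-digested RT-PCR fragments, with gain or loss scored against DMSO.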

A short description of assay [7]: ATG_MRE_CIS: Attagene CIS-FACTORIAL HepG2 Assay for human Metal Responsive Element (MRE) (AID 2282954). As to conditions: HepG2 MRE cis-reporter transcription, Attagene multiplex; actives raise or lower the signal. In short, it runs like this:
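Cells were transfected with cis-promoter reporter transcription units, then dosed for 24 h. RNA was reverse-transcribed, amplified, fluorescently labelled and resolved by capillary electrophoresis, and activity was fitted in both directions relative to DMSO.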

A short description of assay [8]: ATG_PBREM_CIS: Attagene CIS-FACTORIAL HepG2 Assay for human Phenobarbital-responsive Enhancer Module (PBREM) (AID 2282955). As to conditions: HepG2 PBREM cis-reporter, Attagene multiplexed transcription; actives raise or lower the signal. In short, it runs like this: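 Transfected liver-derived HepG2 cells exposed 24 h; PBREM reporter transcript quantified via RT-PCR and capillary electrophoresis, with activity in either direction referenced to DMSO.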

Assay [9] deals with Paired box protein Pax-6 (Homo sapiens) (UniProt P26367). Kind of assay: ATG_Pax6_CIS: Attagene CIS-FACTORIAL HepG2 Assay for human Paired Box 6 (PAX6) (AID 2282956). As to conditions: HepG2 CIS-FACTORIAL PAX6 reporter transcription, RNA readout; actives raise or lower the signal. In outline:
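Fluorescent RT-PCR products separated by capillary electrophoresis report PAX6-linked promoter mRNA in HepG2 cells 24 h post-dose. Curves fitted bidirectionally, DMSO as negative control.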

Assay [10] is described as follows: ATG_PXRE_CIS: Attagene CIS-FACTORIAL HepG2 Assay for human Pregnane X Receptor Element (PXRE) (AID 2282957). As to conditions: HepG2 Attagene CIS-FACTORIAL PXRE reporter, mRNA; actives raise or lower the signal. In short, it runs like this: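 Using HepG2 transfected with multiple reporter transcription units, endogenous factor-driven transcription was scored as reporter mRNA after 24 h exposure.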

Assay [11] can be described thus: ATG_PPRE_CIS: Attagene CIS-FACTORIAL HepG2 Assay for human Peroxisome Proliferator-activated Response Element (PPRE) (AID 2282958). As to conditions: HepG2 PPRE cis-element reporter, Attagene transcription factor profiling; actives raise or lower the signal. In short, it runs like this: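 Measured endpoint: PPRE-controlled reporter mRNA, detected by RT-PCR and capillary electrophoresis fluorescence, from transiently transfected HepG2 cells 24 h after dosing. Curves fitted in both directions using DMSO baseline.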

A short description of assay [12]: ATG_RORE_CIS: Attagene CIS-FACTORIAL HepG2 Assay for human RAR-related Orphan Receptor Element (RORE) (AID 2282959). As to conditions: HepG2 Attagene cis-factorial RORE reporter, mRNA; actives raise or lower the signal. In outline: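 Transiently transfected HepG2 reporter cells were treated 24 h. Reporter transcripts were detected by RT-PCR and capillary electrophoresis, with bidirectional fitting against DMSO.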

Assay [13] has as its target Transcription factor Sp1 (Homo sapiens) (UniProt P08047). Nature of the assay: ATG_Sp1_CIS: Attagene CIS-FACTORIAL HepG2 Assay for human Specificity Protein 1 (Sp1) (AID 2282961). As to conditions: HepG2 Sp1 cis-reporter transcription, actives raise or lower the signal. In outline:
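Endpoint reflects endogenous Sp1 transcriptional activity, not an exogenous fusion protein: HepG2 cells with transfected cis-regulated reporters, 24 h dosing, RT-PCR/capillary electrophoresis mRNA read-out, DMSO-normalised bidirectional fit.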

A short description of assay [14]: ATG_SREBP_CIS: Attagene CIS-FACTORIAL HepG2 Assay for human Sterol Regulatory Element Binding (SREBP) (AID 2282962). As to conditions: HepG2 Attagene cis-factorial SREBP reporter, mRNA; actives raise or lower the signal. In short, it runs like this: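 Endogenous factor activity is measured in HepG2 through multiplexed reporter units under cis-element control. Following a 24 h incubation, reporter transcripts are reverse-transcribed, PCR-amplified and sized by capillary electrophoresis; activity is fitted in both directions relative to DMSO.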

Assay [15] in a line: ATG_TA_CIS: Attagene CIS-FACTORIAL HepG2 Assay for human TA Basal Promoter (AID 2282964). As to conditions: HepG2 Attagene CIS-factorial TA basal promoter reporter; actives raise or lower the signal. In short, it runs like this:
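Read-out: fluorescent reporter-transcript fragments resolved by capillary electrophoresis after RT-PCR and HpaI digestion. Source: HepG2 cells carrying transiently transfected multi-reporter cis constructs, treated 24 h. Endpoint fitted bidirectionally relative to DMSO.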

Assay [16] is described as follows: ATG_TCF_b_cat_CIS: Attagene CIS-FACTORIAL HepG2 Assay for human T-Cell-Factor with beta-catenin (TCF/b-cat) (AID 2282965). As to conditions: HepG2 TCF/beta-catenin cis-reporter transcription, actives raise or lower the signal. In short, it runs like this:
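In this cis-format system, transfected HepG2 cells report endogenous transcription factor activity. Readout after 24 h exposure is reporter transcript abundance from RT-PCR and capillary electrophoresis, analysed for gain or loss of signal versus DMSO.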

Assay [17] concerns the target Heat shock factor protein 1 (Homo sapiens) (UniProt Q00613). Nature of the assay: ATG_HSE_CIS: Attagene CIS-FACTORIAL HepG2 Assay for human Heat Shock Transcription Factor 1 (HSE) (AID 2282953). As to conditions: HepG2 HSE cis-reporter, Attagene RNA transcription; actives raise or lower the signal. In outline: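 HepG2, transient MRTU transfection, cis-promoter reporters (endogenous TF activity). 24 h compound. RNA → oligo(dT) RT → PCR → 6-FAM primer extension → HpaI cut → CE. Bidirectional fit vs DMSO.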

Assay [18] is described as follows: ATG_Sox_CIS: Attagene CIS-FACTORIAL HepG2 Assay for human SRY-box transcription factor (SOX) (AID 2282960). As to conditions: HepG2 Attagene cis-factorial SOX reporter, mRNA; actives raise or lower the signal. In short, it runs like this: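 Gain- or loss-of-signal endpoint, fitted bidirectionally with DMSO as negative control. Based on reporter mRNA from transfected HepG2 cells harvested 24 h post-treatment and quantified via RT-PCR and capillary electrophoresis.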

The target of assay [19] is Signal transducer and activator of transcription 3 (Homo sapiens) (UniProt P40763). Nature of the assay: ATG_STAT3_CIS: Attagene CIS-FACTORIAL HepG2 Assay for human Signal Transducer and Activator of Transcription 3 (STAT3) (AID 2282963). As to conditions: HepG2, Attagene cis-factorial STAT3 reporter transcription; actives raise or lower the signal. In short, it runs like this: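 HepG2, MRTU-transfected, 24 h dosing. RNA → RT → PCR → FAM label → HpaI → CE. Bidirectional fit vs DMSO.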
Signal transducer and activator of transcription 3 (Homo sapiens), sequence (P40763 whole entry, looked up): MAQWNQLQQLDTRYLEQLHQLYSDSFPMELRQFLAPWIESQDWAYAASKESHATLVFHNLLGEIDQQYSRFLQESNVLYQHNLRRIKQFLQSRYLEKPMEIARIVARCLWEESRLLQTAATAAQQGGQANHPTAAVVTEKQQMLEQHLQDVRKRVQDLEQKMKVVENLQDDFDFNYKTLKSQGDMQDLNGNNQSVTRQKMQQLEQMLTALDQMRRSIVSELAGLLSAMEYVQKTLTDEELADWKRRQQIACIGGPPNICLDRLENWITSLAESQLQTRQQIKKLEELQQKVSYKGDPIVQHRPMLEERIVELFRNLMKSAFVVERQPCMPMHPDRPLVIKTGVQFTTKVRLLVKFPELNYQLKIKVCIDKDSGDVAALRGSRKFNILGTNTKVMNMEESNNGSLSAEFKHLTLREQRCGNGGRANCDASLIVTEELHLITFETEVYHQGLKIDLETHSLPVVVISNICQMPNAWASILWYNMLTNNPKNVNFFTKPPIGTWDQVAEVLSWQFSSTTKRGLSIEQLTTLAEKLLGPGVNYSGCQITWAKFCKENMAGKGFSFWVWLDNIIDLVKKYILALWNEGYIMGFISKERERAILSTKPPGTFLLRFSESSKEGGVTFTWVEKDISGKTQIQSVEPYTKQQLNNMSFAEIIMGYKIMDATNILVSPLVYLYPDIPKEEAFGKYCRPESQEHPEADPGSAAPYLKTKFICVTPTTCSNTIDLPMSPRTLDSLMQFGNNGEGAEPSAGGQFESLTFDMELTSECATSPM

In assay [20] the target is Hypoxia-inducible factor 1-alpha (Homo sapiens) (UniProt Q16665). Nature of the assay: ATG_HIF1a_CIS: Attagene CIS-FACTORIAL HepG2 Assay for human Hypoxia Inducible Factor 1 (HIF1A) (AID 2282951). As to conditions: HepG2 Attagene cis-factorial HIF1a reporter transcription; actives raise or lower the signal. In outline:
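Dosed 24 h, transfected HepG2 cells yielded total RNA whose reporter transcripts were RT-PCR-amplified and sized by capillary electrophoresis using fluorescent labelling; DMSO defined baseline, with gain and loss of signal both fitted.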

Bile acid receptor (Homo sapiens), sequence (Q96RI1 whole entry, looked up): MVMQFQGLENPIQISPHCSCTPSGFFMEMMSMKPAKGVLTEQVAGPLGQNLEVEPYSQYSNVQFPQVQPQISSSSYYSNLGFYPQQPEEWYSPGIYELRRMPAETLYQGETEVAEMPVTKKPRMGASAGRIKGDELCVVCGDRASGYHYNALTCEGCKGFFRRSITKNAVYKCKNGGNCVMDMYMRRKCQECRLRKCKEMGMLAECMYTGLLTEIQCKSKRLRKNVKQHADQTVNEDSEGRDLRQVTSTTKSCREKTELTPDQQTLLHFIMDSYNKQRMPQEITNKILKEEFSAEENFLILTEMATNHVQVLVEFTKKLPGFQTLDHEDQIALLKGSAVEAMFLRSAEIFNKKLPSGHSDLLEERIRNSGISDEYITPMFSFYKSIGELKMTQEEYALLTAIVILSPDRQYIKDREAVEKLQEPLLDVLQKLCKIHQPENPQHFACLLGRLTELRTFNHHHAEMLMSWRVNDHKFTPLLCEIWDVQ
Paired box protein Pax-6 (Homo sapiens), sequence (P26367 whole entry, looked up): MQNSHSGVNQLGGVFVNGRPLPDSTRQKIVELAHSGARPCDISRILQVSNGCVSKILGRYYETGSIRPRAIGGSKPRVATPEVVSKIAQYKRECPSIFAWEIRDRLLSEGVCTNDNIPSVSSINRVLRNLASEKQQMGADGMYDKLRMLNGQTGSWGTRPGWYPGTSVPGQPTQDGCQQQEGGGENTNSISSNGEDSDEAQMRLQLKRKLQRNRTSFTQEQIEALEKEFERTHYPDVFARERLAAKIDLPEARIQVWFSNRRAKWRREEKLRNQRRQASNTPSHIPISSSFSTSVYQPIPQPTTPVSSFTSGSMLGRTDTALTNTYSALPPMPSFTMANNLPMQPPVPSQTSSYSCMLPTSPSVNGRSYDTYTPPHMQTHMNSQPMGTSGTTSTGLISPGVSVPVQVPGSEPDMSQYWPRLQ
Transcription factor Sp1 (Homo sapiens), sequence (P08047 whole entry, looked up, the tested form may be a part): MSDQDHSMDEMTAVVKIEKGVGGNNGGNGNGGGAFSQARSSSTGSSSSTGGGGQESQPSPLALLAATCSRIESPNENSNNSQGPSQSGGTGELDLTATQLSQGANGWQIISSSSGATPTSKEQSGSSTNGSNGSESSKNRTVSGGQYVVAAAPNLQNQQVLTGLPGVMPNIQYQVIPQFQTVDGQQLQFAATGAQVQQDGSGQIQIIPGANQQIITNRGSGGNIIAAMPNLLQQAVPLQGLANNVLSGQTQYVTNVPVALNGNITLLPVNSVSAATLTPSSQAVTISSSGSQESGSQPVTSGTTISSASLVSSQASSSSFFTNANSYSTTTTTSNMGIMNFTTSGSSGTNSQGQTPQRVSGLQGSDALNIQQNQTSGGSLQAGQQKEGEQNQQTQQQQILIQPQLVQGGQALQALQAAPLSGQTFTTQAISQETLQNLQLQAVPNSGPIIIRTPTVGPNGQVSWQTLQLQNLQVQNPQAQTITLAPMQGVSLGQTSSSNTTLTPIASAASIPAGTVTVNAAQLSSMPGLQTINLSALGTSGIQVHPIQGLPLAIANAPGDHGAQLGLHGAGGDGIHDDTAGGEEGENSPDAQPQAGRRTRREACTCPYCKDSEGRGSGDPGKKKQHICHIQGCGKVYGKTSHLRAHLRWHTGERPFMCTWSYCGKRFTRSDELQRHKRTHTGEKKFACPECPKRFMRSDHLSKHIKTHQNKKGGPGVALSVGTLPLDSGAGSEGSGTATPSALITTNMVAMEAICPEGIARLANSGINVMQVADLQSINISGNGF
Hepatocyte nuclear factor 6 (Homo sapiens), sequence (Q9UBC0 whole entry, looked up, the tested form may be a part): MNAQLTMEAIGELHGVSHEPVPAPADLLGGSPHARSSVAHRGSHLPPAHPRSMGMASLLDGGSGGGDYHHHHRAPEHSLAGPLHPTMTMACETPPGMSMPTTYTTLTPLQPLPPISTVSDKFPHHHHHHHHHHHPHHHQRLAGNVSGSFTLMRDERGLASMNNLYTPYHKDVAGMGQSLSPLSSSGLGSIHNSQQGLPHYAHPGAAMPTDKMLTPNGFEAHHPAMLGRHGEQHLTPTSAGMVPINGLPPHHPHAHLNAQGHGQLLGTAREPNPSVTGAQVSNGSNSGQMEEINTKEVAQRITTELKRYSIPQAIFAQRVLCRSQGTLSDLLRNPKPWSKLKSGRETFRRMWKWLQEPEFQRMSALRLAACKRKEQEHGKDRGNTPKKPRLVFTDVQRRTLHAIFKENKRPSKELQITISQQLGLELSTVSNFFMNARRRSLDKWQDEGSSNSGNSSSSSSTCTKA
Heat shock factor protein 1 (Homo sapiens), sequence (Q00613 whole entry, looked up): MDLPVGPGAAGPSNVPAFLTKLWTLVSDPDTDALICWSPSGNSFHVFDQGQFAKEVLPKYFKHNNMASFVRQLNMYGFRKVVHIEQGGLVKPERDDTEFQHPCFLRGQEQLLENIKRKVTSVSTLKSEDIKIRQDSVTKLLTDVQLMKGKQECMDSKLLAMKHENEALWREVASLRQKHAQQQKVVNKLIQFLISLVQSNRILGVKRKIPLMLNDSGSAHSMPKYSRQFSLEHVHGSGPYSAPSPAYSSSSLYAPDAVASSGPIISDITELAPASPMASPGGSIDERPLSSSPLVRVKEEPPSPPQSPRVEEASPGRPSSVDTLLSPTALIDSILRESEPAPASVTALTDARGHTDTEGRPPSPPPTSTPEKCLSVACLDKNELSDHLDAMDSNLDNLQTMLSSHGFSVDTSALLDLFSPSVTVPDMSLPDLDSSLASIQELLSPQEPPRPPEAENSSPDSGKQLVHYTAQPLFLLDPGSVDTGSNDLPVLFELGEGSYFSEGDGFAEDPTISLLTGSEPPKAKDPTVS
Hypoxia-inducible factor 1-alpha (Homo sapiens), sequence (Q16665 whole entry, looked up): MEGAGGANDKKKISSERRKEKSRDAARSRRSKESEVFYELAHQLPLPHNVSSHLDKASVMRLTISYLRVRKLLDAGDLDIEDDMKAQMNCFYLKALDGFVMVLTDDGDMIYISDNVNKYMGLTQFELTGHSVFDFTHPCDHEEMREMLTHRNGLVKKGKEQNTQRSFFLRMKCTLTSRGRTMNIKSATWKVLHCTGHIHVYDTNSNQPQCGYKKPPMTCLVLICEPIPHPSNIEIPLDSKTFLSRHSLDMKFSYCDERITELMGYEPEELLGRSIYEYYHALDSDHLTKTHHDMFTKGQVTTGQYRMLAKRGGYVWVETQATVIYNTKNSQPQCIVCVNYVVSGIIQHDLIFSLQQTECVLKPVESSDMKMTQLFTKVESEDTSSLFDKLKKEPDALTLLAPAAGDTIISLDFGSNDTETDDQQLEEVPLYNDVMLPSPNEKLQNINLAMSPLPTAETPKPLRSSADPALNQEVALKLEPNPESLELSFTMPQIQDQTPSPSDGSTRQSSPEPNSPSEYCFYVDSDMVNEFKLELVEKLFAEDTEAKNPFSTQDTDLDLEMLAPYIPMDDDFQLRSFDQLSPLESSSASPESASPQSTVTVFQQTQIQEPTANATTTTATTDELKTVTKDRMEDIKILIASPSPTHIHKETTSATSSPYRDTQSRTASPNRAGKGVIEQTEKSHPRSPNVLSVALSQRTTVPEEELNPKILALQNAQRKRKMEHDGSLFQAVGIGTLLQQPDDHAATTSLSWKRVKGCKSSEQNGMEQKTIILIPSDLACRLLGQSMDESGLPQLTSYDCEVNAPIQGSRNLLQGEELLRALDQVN

Turning to `O=c1c(O)c(-c2ccc(O)cc2)oc2cc(O)cc(O)c12`, the outcome in assay [1], in [2], in assay [3], in [4], in assay [5] and in [6] was inactive. The compound was classed as inactive in [7], in assay [8], in assay [9], in [11], in assay [12] and in assay [13]. Moreover, the result in assay [14], in assay [15] and in assay [16] was inactive. In assay [10], the half-maximal activity concentration (AC50) – broadly, the concentration giving half of the maximal activity seen – is 39.1 µM (active).
Take `c1ccc2cc(Nc3ccc(Nc4ccc5ccccc5c4)cc3)ccc2c1`: the call in assay [1], in assay [2], in [3], in assay [4], in assay [5] and in assay [6] was inactive. For the same compound, the outcome in [17], in assay [7], in assay [8], in assay [9], in assay [10] and in assay [11] was inactive. Besides, the compound was called inactive in [18], in [13], in [14], in [19] and in assay [16]. In [12], the AC50 is 5.31 µM (active).
As to `Cc1c(OCC(F)(F)F)ccnc1CS(=O)c1nc2ccccc2[nH]1` (centres undefined), the compound was called inactive in assay [1], in [2], in assay [3], in [4], in assay [5] and in assay [6]. The outcome in assay [8], in assay [11], in [18], in assay [13], in assay [14] and in [19] was inactive. Besides, the AC50 in [7] was 73.1 µM (active); in [9], 43.5 µM (active); in [12] it was 19.8 µM (active); in assay [15] it was 37.3 µM (active); in assay [16], 57.7 µM (active).
Regarding `O=C(CC(=O)c1ccccc1)c1ccccc1`, the compound was classed as inactive in assay [1], in [2], in [4], in [5], in [19] and in assay [15]. Besides, the AC50 in assay [3] was 95.9 µM (active); in assay [20] it was 33.5 µM (active); in [7] it was 136 µM (active); in assay [9], 100 µM (active); in assay [10] it was 25.3 µM (active); in [12], 26.7 µM (active). Besides, the half-maximal activity concentration (AC50) in [18] was 100 µM (active); in [13], 94.3 µM (active); in assay [14], 67.7 µM (active).
For `CCCCOCC`, the result in assay [1], in [2], in assay [3], in [4], in [20] and in assay [6] was inactive. In addition, the compound was called inactive in assay [17], in assay [7], in assay [8], in assay [9], in assay [10] and in [11]. In addition, the compound was called inactive in [12], in [18], in [13], in [14], in assay [19] and in [15].
In the case of `COc1ccc(CCN2CCC(Nc3nc4ccccc4n3Cc3ccc(F)cc3)CC2)cc1`, the result in assay [1], in assay [2], in assay [3], in [4], in assay [5] and in assay [6] was inactive. Further, the compound was called inactive in assay [17], in [7], in assay [8], in [9], in [10] and in assay [11]. In addition, the call in [12], in assay [13], in [19], in [15] and in [16] was inactive. Further, the AC50 in assay [14] is 2.12 µM (active).
On to `CCCCCCCCCCCCCC(=O)OCC(O)CO` (centres undefined), for which the result in [1], in assay [2], in [3], in [4], in assay [5] and in [20] was inactive. In addition, the result in [6], in assay [7], in [8], in assay [9], in assay [10] and in assay [12] was inactive. In addition, the compound was classed as inactive in assay [18], in [13], in assay [15] and in assay [16]. Further, the AC50 in assay [14] is 67 µM (active).
